Bioassay records from PubChem BioAssay.
Rows were chosen to be rich in hits. Some 10% of all compounds tested hit in one or more screens of this group.
BAZ2B inh: qHTS Assay for Inhibitors of BAZ2B; 360,000 compounds, 4.4% hits; Potency, µM (top dose mostly 114 µM), without a hit: top-dose activity change, negative = inhibition, hits mostly inhibitors; AlphaScreen BAZ2B-H3K14Ac peptide displacement; further: potency means the concentration at half of the fitted maximal effect; on the % scale 0 is the no-effect control and ±100 the full control effect; nearly all actives have a fitted effect of over 60% in size
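In this displacement format the biotinylated H3(5-23) peptide acetylated at Lys14 serves as ligand at 50 nM, with BAZ2B at 50 nM in PBS pH 7.4 containing 0.01% Tween-20. Donor and acceptor beads are 10 ug/mL final.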
HP1b chromo inh: HTS for Inhibitors of HP1-beta Chromodomain Interactions with Methylated Histone Tails; Chromobox protein homolog 1 (Homo sapiens), P83916; AlphaScreen HP1-beta / biotin-H3K9me3 peptide binding; Potency, µM (top dose mostly 114 µM), for the others: at the highest dose activity change, negative = inhibition, usual class: inhibitors; 390,000 compounds, 0.56% hits; AID 540317, 2011; further: potency means the concentration at half of the fitted maximal effect; nearly all actives have a fitted effect of over 70% in size
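HP1-beta protein (50 nM final) preincubated 30 min at room temperature with biotinylated H3(1-18)K9me3 peptide (50 nM) in PBS pH 7.4, 0.01% Tween-20, then compound added for 30 min. AlphaScreen streptavidin donor/nickel chelate acceptor beads (10 ug/mL final), 30 min dark, luminescence read.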
CtBP-E1A blk: qHTS Assay for Inhibitors of the CtBP/E1A Interaction; CtBP / adenovirus E1A interaction (AlphaScreen); AlphaScreen GST-E1A/His-CtBP binding, 1536-well; active compounds read low; activity change, % (test concentration not listed); 340,000 compounds, 0.49% hits; in the data active means activity change below about -65%; inconclusive means mostly about -30% to -63%; further: on the % scale 0 is the no-effect control and ±100 the full control effect
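Protein mix (5X: 125 nM each GST-E1A, His-CtBP) was incubated with pinned compound 2 h at 37 deg C in dark, in 50 mM Tris pH 8.0 buffer with 300 mM NaCl. Glutathione donor and nickel acceptor beads followed; AlphaScreen signal read after 1 h.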
G9a block: qHTS Assay for Inhibitors of Histone Lysine Methyltransferase G9a; Histone-lysine N-methyltransferase EHMT2 (Homo sapiens), Q96KQ7; G9a H3K9 monomethylation, AlphaScreen, 2 h; Potency, µM (top dose mostly 102 µM), for inactives: at the top dose activity, negative = inhibition, most hits filed as inhibitors; 350,000 compounds, 8.8% hits; AID 504332, 2011; further: potency means the concentration at half of the fitted maximal effect; on the % scale 0 is the no-effect control and ±100 the full control effect; nearly all actives have a fitted effect of over 75% in size
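G9a (20 nM) was preincubated 15 min with compound, then reacted 2 h at room temperature with 500 nM biotin-H3K9 peptide and 20 µM SAM. Monomethyl-H3K9 detected by AlphaScreen using anti-H3K9me1 antibody.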
Six1-Eya2 blk: qHTS Assay for Inhibitors of the Six1/Eya2 Interaction; activity change, % (no concentration beside the values); Homeobox protein SIX1 (Homo sapiens) + Protein phosphatase EYA2 (Homo sapiens), …; 360,000 compounds, 0.56% hits; AlphaScreen GST-Six1/His-Eya2 binding, biochemical; active compounds read low; in the data active means activity change below about -65%; inconclusive means mostly about -30% to -63%; further: on the % scale 0 is the no-effect control and ±100 the full control effect
Target sequence (O00167 whole entry, looked up): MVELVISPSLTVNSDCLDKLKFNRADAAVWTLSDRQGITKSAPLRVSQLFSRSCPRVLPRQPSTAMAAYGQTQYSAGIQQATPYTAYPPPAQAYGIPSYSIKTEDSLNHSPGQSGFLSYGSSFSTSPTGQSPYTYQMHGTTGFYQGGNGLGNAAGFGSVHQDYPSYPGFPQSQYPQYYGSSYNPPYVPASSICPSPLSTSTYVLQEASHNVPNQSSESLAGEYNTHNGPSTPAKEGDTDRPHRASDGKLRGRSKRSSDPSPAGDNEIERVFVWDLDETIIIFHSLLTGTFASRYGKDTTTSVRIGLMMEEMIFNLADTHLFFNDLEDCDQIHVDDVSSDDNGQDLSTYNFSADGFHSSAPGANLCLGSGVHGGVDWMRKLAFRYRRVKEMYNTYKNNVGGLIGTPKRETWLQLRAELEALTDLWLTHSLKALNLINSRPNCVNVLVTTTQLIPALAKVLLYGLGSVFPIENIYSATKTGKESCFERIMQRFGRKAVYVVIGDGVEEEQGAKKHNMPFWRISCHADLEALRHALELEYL
Target sequence (Q15475 whole entry, looked up): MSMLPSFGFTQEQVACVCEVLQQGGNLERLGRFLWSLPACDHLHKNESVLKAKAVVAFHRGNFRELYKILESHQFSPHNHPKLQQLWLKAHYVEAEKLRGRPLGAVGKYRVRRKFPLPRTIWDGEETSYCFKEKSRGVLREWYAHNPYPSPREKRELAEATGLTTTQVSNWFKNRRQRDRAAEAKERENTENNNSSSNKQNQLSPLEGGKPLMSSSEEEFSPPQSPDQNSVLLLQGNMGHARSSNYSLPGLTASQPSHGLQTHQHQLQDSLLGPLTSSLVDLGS
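Six1/Eya2 binding was read as AlphaScreen signal after compounds were pinned into GST-Six1 plus His-tagged Eya2 (5X stock 250/500 nM) in pH 8.0 Tris/NaCl/TCEP buffer, beads added, then incubated 1 h, 37 C, dark.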
JMJD2A Tudor: qHTS Assay for Inhibitors of JMJD2A-Tudor Domain; Lysine-specific demethylase 4A (Homo sapiens), O75164; AlphaScreen JMJD2A-Tudor / H3K4me3 peptide binding; Potency, µM (top dose mostly 114 µM), without a hit: at the top dose activity change, negative = inhibition, most hits filed as inhibitors; 390,000 compounds, 4.4% hits; further: potency means the concentration at half of the fitted maximal effect; on the % scale 0 is the no-effect control and ±100 the full control effect; nearly all actives have a fitted effect of over 50% in size
* hit, by the source's call; ! = not confirmed by another sample; [ ] = dose if it differs, or a comment. Unless noted, the call rests on the fitted dose curve; in most records, active means well fitted inhibition curve with a large enough effect; inconclusive means small, poorly fitted or top-dose-only effect; inactive means no such curve, though single readings can be large or run the other way.

Results for O=C(c1ccc2ccccc2c1)N1CCN(c2ccccn2)CC1 ?
BAZ2B inh: -24.7%; HP1b chromo inh: 7.9%; CtBP-E1A blk: -7.5; G9a block: 6.2%; Six1-Eya2 blk: 0.0; JMJD2A Tudor: -19.1%

How did COC(=O)CC1Oc2ccc(C)cc2-n2cc(-c3ccc(C)cc3)nc21 (stereo not given) do in these assays?
BAZ2B inh: 50.1µM*; HP1b chromo inh: 7.0%; G9a block: inconclusive; JMJD2A Tudor: -28.7%

How did O=C(Nc1ccc(S(=O)(=O)N2CCCCC2)cc1)c1ccc(=O)[nH]c1 do in these assays?
BAZ2B inh: -0.8%; HP1b chromo inh: 22.4%; CtBP-E1A blk: -22.8; G9a block: 14.1µM*; Six1-Eya2 blk: -5.2; JMJD2A Tudor: -10.4%

How did Cc1ccc(NC(=O)CSc2ccc(-c3ccco3)nn2)cc1 do in these assays?
BAZ2B inh: -1.4%; HP1b chromo inh: 7.7%; CtBP-E1A blk: -3.4; G9a block: 39.8µM*; Six1-Eya2 blk: 2.1; JMJD2A Tudor: -8.0%

Results for Cc1ccc(NC(=O)C2=C(c3ccccc3)S(=O)(=O)CCS2(=O)=O)cc1 ?
BAZ2B inh: -2.4%; HP1b chromo inh: -21.8%[57 µM]; CtBP-E1A blk: -7.6; G9a block: 39.8µM*; Six1-Eya2 blk: inconclusive; JMJD2A Tudor: inconclusive

Results for CCCCNc1c(-c2ccc(OC)c(Sc3ccc(OC)cc3)c2)nc2cnccn12 ?
HP1b chromo inh: 1.7%; CtBP-E1A blk: -1.3; Six1-Eya2 blk: 1.3; JMJD2A Tudor: inconclusive

What do the screens show for `CN(C)c1ccc(CNn2cnnc2SCc2ccc(F)cc2)cc1`?
BAZ2B inh: 44.7µM*; HP1b chromo inh: -5.5%; CtBP-E1A blk: -3.7; G9a block: inconclusive; Six1-Eya2 blk: -3.7; JMJD2A Tudor: inconclusive

How did CCN1CCN(C(c2ccccc2)c2sc3nc(C)nn3c2O)CC1 (stereo not given) do in these assays?
BAZ2B inh: 5.9%; HP1b chromo inh: 47.5%; CtBP-E1A blk: -2.3; G9a block: 25.3%[12.7 µM]; Six1-Eya2 blk: 4.1; JMJD2A Tudor: -3.5%

Results for CN(C)S(=O)(=O)N(CC(=O)NCCSCc1cccc(Cl)c1)c1ccccc1 ?
BAZ2B inh: 0.9%; HP1b chromo inh: 43.8%; G9a block: 2.8%[59 µM]; JMJD2A Tudor: 5.2%

How did CN1c2ccsc2/C(=N/Nc2ccccc2)CS1(=O)=O do in these assays?
BAZ2B inh: inconclusive; HP1b chromo inh: inconclusive; CtBP-E1A blk: -13.9; G9a block: 25.1µM*; Six1-Eya2 blk: -18.1; JMJD2A Tudor: 56.2µM*

Results for O=C(NCCS(=O)(=O)NCc1ccccn1)c1ccccc1 ?
BAZ2B inh: 4.4%; HP1b chromo inh: -2.4%; CtBP-E1A blk: 3.6; G9a block: 61.4%; Six1-Eya2 blk: 4.7; JMJD2A Tudor: 2.82µM*

What do the screens show for `N#C/C(=C\c1ccc(OCc2ccc(Cl)cc2)cc1)C(=O)Nc1cccc(C(=O)O)c1`?
BAZ2B inh: 56.2µM*; HP1b chromo inh: 9.9%; CtBP-E1A blk: 12.6; G9a block: inconclusive; Six1-Eya2 blk: -6.6; JMJD2A Tudor: inconclusive

How did Cc1cccc(OCCn2c(=S)[nH]c3ccccc32)c1 do in these assays?
BAZ2B inh: inconclusive; HP1b chromo inh: -61.3%; CtBP-E1A blk: -0.9; G9a block: 1.58µM*; Six1-Eya2 blk: -10.7; JMJD2A Tudor: inconclusive

What do the screens show for `COc1ccc(CN2CCN(Cc3c[nH]c4ccccc34)CC2)cc1OC`?
CtBP-E1A blk: -28.3; Six1-Eya2 blk: 4.0

How did O=C(COC(=O)c1cccc(C(=O)OCC(=O)NC2CC2)n1)NC1CC1 do in these assays?
HP1b chromo inh: 9.5%; CtBP-E1A blk: 3.2; G9a block: 14.1µM*; Six1-Eya2 blk: 0.0; JMJD2A Tudor: inconclusive

Results for CCn1c(C)c(C)c2cc(C(=O)N3CCN(c4ccccc4)CC3)ccc21 ?
BAZ2B inh: 28.2µM*; HP1b chromo inh: inconclusive; CtBP-E1A blk: inconclusive; G9a block: inconclusive; Six1-Eya2 blk: inconclusive; JMJD2A Tudor: 44.7µM*

Results for O=C1/C(=C/c2ccco2)CCc2ccccc21 ?
BAZ2B inh: 39.8µM*; HP1b chromo inh: inconclusive; CtBP-E1A blk: -5.4; G9a block: 10µM*; Six1-Eya2 blk: -1.3; JMJD2A Tudor: -34.9%

Results for CNc1cccc(-c2ccccc2CO)n1 ?
CtBP-E1A blk: -4.2; Six1-Eya2 blk: -3.4

How did COc1ccc(C2Nc3ccccc3C(=O)N2Cc2ccccc2)cc1OCc1ccc(NC(C)=O)cc1 (stereo not given) do in these assays?
JMJD2A Tudor: -25.2%

How did Cc1nc(-[n+]2nc(-c3ccncc3)nn2-c2ccccc2)sc1C do in these assays?
CtBP-E1A blk: -87.9*; Six1-Eya2 blk: -91.2*

What do the screens show for `CC(=Nc1ccc(C)cc1)c1sc2ccccc2c1O`?
BAZ2B inh: inconclusive; HP1b chromo inh: -16.7%; CtBP-E1A blk: -17.7; G9a block: inconclusive; Six1-Eya2 blk: -10.0; JMJD2A Tudor: inconclusive

How did CCCc1cc(=O)oc2cc(OCC(=O)NCCN3CCOCC3)c(Cl)cc12 do in these assays?
CtBP-E1A blk: 3.0; Six1-Eya2 blk: -7.5

What do the screens show for `CCN(C(=O)COC(=O)c1n[nH]c2ccccc12)c1ccccc1`?
BAZ2B inh: 3.1%; HP1b chromo inh: 18.2%; CtBP-E1A blk: -17.7; G9a block: -2.5%[12.7 µM]; Six1-Eya2 blk: -2.3; JMJD2A Tudor: -19.9%

What do the screens show for `COc1cc(-c2cc3nc(NCCc4ccncc4)ccn3n2)cc(OC)c1OC`?
CtBP-E1A blk: -11.6; Six1-Eya2 blk: -21.4

Results for CC(=O)/C(CN1CCCCC1)=N\O ?
BAZ2B inh: 7.9%; HP1b chromo inh: 20.4%; CtBP-E1A blk: 8.4; G9a block: -5.7%[59 µM]; Six1-Eya2 blk: 9.5; JMJD2A Tudor: -7.6%

Results for O=C(O)c1cc(-c2ccco2)nc2ccc(Br)cc12 ?
BAZ2B inh: 11.4%; HP1b chromo inh: 56.2µM*!; CtBP-E1A blk: -6.8; G9a block: 3.55µM*; Six1-Eya2 blk: inconclusive; JMJD2A Tudor: 12.6µM*!
